From PubChem BioAssay AID588689 (Southern Research Specialized Biocontainment Screening …, 2011)
In all, about 340,000 compounds went through this assay and about 1,000 (0.29%) were called active. Rule as the data show it: inconclusive = inhibition above about 29% without an active follow-up result; inactive = below that. Not all results are given here. Potency and affinity values are given separately.

Target: Genome polyprotein (Dengue virus type 2 (strain 16681-PDK53)) (UniProt P29991)
Assay: Dengue-2 NS5 methyltransferase inhibitors, primary screen, biochemical, confirmation dose response (AID 588689)
Details: Dengue-2 NS5 methyltransferase capping enzyme assay, at 25 µM, stronger effect = higher value
[1] = measured here: pilot screen replicate inhibition

## Cc1onc(-c2c(F)cccc2Cl)c1C(=O)NNC(=O)C1CCN(Cc2cccc(F)c2)CC1
  inhibition: -7.02% (inactive)

## COc1ccc(S(=O)(=O)NNC(=O)c2cccs2)cc1
  inhibition: -2.33% (inactive)

## O=c1[nH]c2ccccc2c(O)c1-c1ccccc1[N+](=O)[O-]
  inhibition: -7.29% (inactive)

## COc1cc(C(=O)Nc2c(C(=O)O)[nH]c3ccccc23)cc(OC)c1OC
  inhibition: -6.62% (inactive)

## O=C(O)c1[nH]c2ccc([N+](=O)[O-])cc2c1-c1ccccc1
  inhibition: 10.3% (inactive)

## COc1ccc(S(=O)(=O)Nc2c(C(=O)O)[nH]c3ccccc23)cc1OC
  inhibition: 1.6% (inactive)

## CSc1nsc(SCC(=O)Nc2ccc(NC(C)=O)cc2)n1
  inhibition: 2.42% (inactive)

## COc1ccccc1CNS(=O)(=O)c1cccc2nsnc12
  inhibition: 3.22% (inactive)

## Cc1ccc(NC(=O)CSCC(=O)NCc2cccc(C(F)(F)F)c2)cc1
  inhibition: 0.73% (inactive)

## O=C(CSc1nc(O)c(C(c2ccccc2)c2ccccc2)c(=O)[nH]1)N1CCOCC1
  inhibition: -5.31% (inactive)

## Cc1ccccc1-n1cnnc1SCC(=O)Nc1cccnc1Cl
  inhibition: 2.99% (inactive)

## CCCCOC(=O)c1ccc(NC(=O)C(=O)NCc2cccnc2)cc1
  inhibition: -1.56% (inactive)

## N=C1C(c2nc3ccccc3s2)=C(O)CN1Cc1ccco1
  inhibition: -1.36% (inactive)

## Nc1nc(CSC(=S)N2CCOCC2)nc(Nc2ccccc2)n1
  inhibition: 1.28% (inactive)

## Cc1ccc(CNC(=O)C2CCC(=O)N2C(C)C)cc1 (stereo unspecified)
  inhibition: -1.99% (inactive)

## O=C(NN1C(=O)/C(=C/c2ccc(O)c([N+](=O)[O-])c2)SC1=S)c1ccccc1Cl
  inhibition: -3.59% (inactive)

## COc1cc(/C=C2\SC(=O)N(c3ccccc3Cl)C2=O)cc([N+](=O)[O-])c1O
  inhibition: -6.99% (inactive)

## CCc1cccc(N(C(=O)c2csnn2)C(C(=O)NC(C)(C)C)c2ccccn2)c1 (stereo unspecified)
  inhibition: -5.18% (inactive)

## CCC(C)NC(=O)Nc1ccccc1C (stereo unspecified)
  inhibition: -2.79% (inactive)

## CCC(=O)c1ccc(OCC(O)CN2CCN(S(=O)(=O)N3CCCCC3)CC2)cc1 (stereo unspecified)
  inhibition: 5.46% (inactive)

## O=c1oc2ccccc2c2c1C(O)CO2 (stereo unspecified)
  inhibition: -7.16% (inactive)

## Cc1c(O)c2ccccc2oc1=O
  inhibition: -7.95% (inactive)

## OCC1OC2C(NC(=S)N2c2ccccc2)C(O)C1O (stereo unspecified)
  inhibition: 0.77% (inactive)

## COc1ccc(C(c2c(C)[nH][nH]c2=O)c2c(C)[nH][nH]c2=O)cc1Br
  inhibition: -3.47% (inactive)

## Nc1ccccc1O
  inhibition: -6.55% (inactive)

## Oc1ccccc1O
  inhibition: 0.73% (inactive)

## O=C(Nc1ccc2c(c1)OCO2)N1CCN(Cc2ccco2)CC1
  inhibition: 0% (inactive)

## COc1ccc(NCc2ccc([N+](=O)[O-])s2)c(OC)c1
  inhibition: 7.28% (inactive)

## COc1ccc(OC)c(N2C(=O)c3cccnc3C2=O)c1
  inhibition: 0.65% (inactive)
[1]
  inhibition: 1.22%

## COc1ccc(N2C(=O)/C(=C/c3ccc([N+](=O)[O-])cc3)N=C2C)c(OC)c1
  inhibition: -3.69% (inactive)

## COc1ccc(OC)c(N2C(=O)CCCC2=O)c1
  inhibition: -1.93% (inactive)

## COc1ccc(NC(=S)N2CCC(C(=O)c3ccc(C)cc3)CC2)cc1
  inhibition: -11.5% (inactive)

## Cc1ccc(C2=NNC(C(O)C(O)C(O)CO)S2)cc1 (stereo unspecified)
  inhibition: -8.04% (inactive)

## O=C(CCN1C(=O)/C(=C/c2ccccc2Cl)SC1=S)NNC(=O)c1ccccc1O
  inhibition: -5.13% (inactive)

## O=C(CCN1C(=O)/C(=C/c2cccs2)SC1=S)Nc1ccc(C(=O)O)c(O)c1
  inhibition: 15% (inactive)

## O=C(CCN1C(=O)/C(=C\C=C\c2ccccc2)SC1=S)Nc1ccc(C(=O)O)cc1
  inhibition: 9.75% (inactive)

## O=C(CN1C(=O)S/C(=C\C=C\c2ccccc2)C1=O)Nc1ccccc1C(=O)O
  inhibition: 24.3% (inactive)

## O=C(CCN1C(=O)S/C(=C/c2ccccc2)C1=O)Nc1ccc(C(=O)O)c(O)c1
  inhibition: 25.9% (inactive)

## O=C(CCN1C(=O)/C(=C/c2ccccc2Cl)SC1=S)Nc1ccccn1
  inhibition: 1.55% (inactive)

## COc1ccccc1/C=C1\SC(=S)N(CCC(=O)Nc2ccc(C(=O)O)c(O)c2)C1=O
  inhibition: 19.8% (inactive)

## O=C(CCN1C(=O)S/C(=C/c2ccc(F)cc2)C1=O)Nc1ccc(O)c(C(=O)O)c1
  inhibition: 19.6% (inactive)

## CCN(Cc1nc2cc(Cl)ccc2c(=O)[nH]1)C(=O)c1cccc(NC(=O)c2cccs2)c1
  inhibition: -6.19% (inactive)

## Cc1ccc(NC(=O)CCC(=O)c2ccccc2)cc1
  inhibition: -17.5% (inactive)

## Cc1ccc(S(=O)(=O)NCCN2CCOCC2)c(C)c1C
  inhibition: 3.68% (inactive)

## O=C(Cc1ccc(Cl)cc1)N1CCC2(CC1)NCCc1[nH]cnc12
  inhibition: -10.7% (inactive)

## Cc1cc(NC(=O)CCC(=O)N(c2ccc(F)cc2)C(C(=O)NC2CCCC2)c2cccnc2)no1 (stereo unspecified)
  inhibition: 6.51% (inactive)

## O=C(CCN1C(=O)/C(=C/c2ccc3c(c2)OCO3)SC1=S)Nc1ccccc1
  inhibition: 2.89% (inactive)

## O=C(CCCN1C(=O)/C(=C/c2ccc3c(c2)OCO3)SC1=S)Nc1cccc(C(=O)O)c1
  inhibition: 0.32% (inactive)

## CC(C)c1ccc(C2N3CC4([N+](=O)[O-])CN2CC([N+](=O)[O-])(C3)C4(C)C)cc1 (stereo unspecified)
  inhibition: -2.65% (inactive)

## COc1ccc(/C=C2\C(=O)NC(=O)c3ccccc32)cc1OC
  inhibition: 25.5% (inactive)

## COc1ccc(C)cc1CN1C(=O)c2ccccc2C1=O
  inhibition: -12.4% (inactive)

## COc1ccccc1N1C(=O)Cc2ccccc2C1=O
  inhibition: 1.63% (inactive)

## COc1ccc(C=O)cc1CN1C(=O)c2ccccc2C1=O
  inhibition: 5.3% (inactive)

## COc1ccc(/C=C2/NC(=O)N(Cc3ccccc3F)C2=O)cc1OC
  inhibition: 0.77% (inactive)

## COc1ccc2c(c1)C(=O)N(c1ccccc1OC)C(=O)C2
  inhibition: 0.7% (inactive)

## O=c1cc(Cl)[nH]c(=O)n1Cc1ccc(F)cc1
  inhibition: -9.54% (inactive)

## Cc1cc(C)cc(NC(=O)c2ccc(NC(=O)c3ccco3)cc2)c1
  inhibition: -0.32% (inactive)

## N#CCC(=O)Nc1ccc(C(=O)NNC(=O)CCN2CCN(c3ccccc3)CC2)cc1
  inhibition: -13.1% (inactive)

## CCC[C@@H](CN1CCC[C@H]1CN1C(N)=NC[C@H]1CC(C)C)N1C[C@@H](Cc2ccccc2)N(CCCC2CCCC2)C1=N
  inhibition: -0.66% (inactive)
[1]
  inhibition: -1.83%
